Results taken from paper PMC5540273 (PLoS ONE, 2017).

How the values were obtained:
Details in all cases: concentration: 1 μM, replicates: in singlicate; n = 1
[1] = system: T1, RSK4(Kin.Dom.1-N-terminal)
T1 construct: gene RPS6KA6

[2] = system: T2, RSK4(Kin.Dom.2-C-terminal)
T2 construct: gene RPS6KA6

S6K1 = system: S6K1
SBK1 = system: SBK1
SGK2 = system: SGK2
SGK3 = system: SGK3
SGK = system: SGK
SIK2 = system: SIK2
SIK = system: SIK
SLK = system: SLK
SNARK = system: T3, SNARK
T3 construct: gene NUAK2

SNRK = system: SNRK
SRC = system: SRC
SRMS = system: SRMS
SRPK1 = system: SRPK1
SRPK2 = system: SRPK2
SRPK3 = system: SRPK3
STK16 = system: STK16
STK33 = system: STK33
STK35 = system: STK35
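Note: KINOMEscan kinase panel screen.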

| SMILES | %Inh [1] | %Inh [2] | %Inh (S6K1) | %Inh (SBK1) | %Inh (SGK2) | %Inh (SGK3) | %Inh (SGK) | %Inh (SIK2) | %Inh (SIK) | %Inh (SLK) | %Inh (SNARK) | %Inh (SNRK) | %Inh (SRC) | %Inh (SRMS) | %Inh (SRPK1) | %Inh (SRPK2) | %Inh (SRPK3) | %Inh (STK16) | %Inh (STK33) | %Inh (STK35) |
| --- | --- | --- | --- | --- | --- | --- | --- | --- | --- | --- | --- | --- | --- | --- | --- | --- | --- | --- | --- | --- |
| COCCOCCOc1cc2ncc3c4ccc(C#N)cc4[nH]c3c2cc1OC | 90% | 0% | 61% | 81% | 58% | 47% | 89% | 83% | 13% | 45% | 83% | 17% | 14% | 0% | 50% | 24% | 27% | 11% | 24% | 18% |
| CCS(=O)(=O)c1ccc(OC)c(Nc2nccc(-c3c(-c4cccc(NC(=O)c5c(F)cccc5F)c4)nn4ncccc34)n2)c1 [GSK326180] | 0% | 0% | 6% | 0% | 5% | 0% | 0% | 0% | 3% | 54% | 0% | 0% | 0% | 99.3% | 24% | 0% | 0% | 25% | 7% | 0% |
| Cl.Cl.NCC(NC(=O)c1cc(-c2ccccc2)c(-c2ccnc3[nH]ccc23)s1)c1ccccc1 (stereo not drawn) [GSK1321561] | 0% | 0% | 6% | 11% | 27% | 15% | 0% | 0% | 11% | 31% | 50% | 0% | 69% | 0% | 53% | 0% | 0% | 3% | 100% | 0% |
| Cl.c1ccc(-c2ccc3c(Nc4ccc5[nH]ccc5c4)ccnc3c2)nc1 [GW440138] | 0% | 34% | 0% | 0% | 0% | 6% | 0% | 0% | 0% | 84% | 4% | 0% | 60% | 0% | 38% | 22% | 0% | 0% | 0% | 0% |
| COc1cc(Nc2nccc(-c3c(-c4cccc(NC(=O)c5c(F)cccc5F)c4)nn4ccccc34)n2)cc(OC)c1OC [GSK323521] | 0% | 23% | 7% | 17% | 26% | 7% | 22% | 0% | 30% | 25% | 40% | 0% | 22% | 0% | 0% | 21% | 30% | 15% | 11% | 0% |
| COc1cccc(NC(=O)NC2CCN(c3ccnc(Nc4cc(OC)c(OC)c(OC)c4)n3)C2)c1 (stereo not drawn) [GSK1379763] | 0% | 0% | 0% | 15% | 0% | 7% | 0% | 4% | 0% | 42% | 33% | 0% | 10% | 0% | 61% | 0% | 0% | 77% | 0% | 3% |
| CN(c1ccc(NC(=O)Nc2cc(C(F)(F)F)ccc2F)cc1)c1ccnc(Nc2ccc(S(N)(=O)=O)cc2)n1 [GW809893] | 5% | 0% | 40% | 0% | 0% | 22% | 1% | 1% | 22% | 96.3% | 0% | 5% | 99.7% | 0% | 18% | 0% | 20% | 12% | 81% | 10% |
| Cn1cc(-c2ccc3c(c2)CCN3C(=O)Cc2cccc(F)c2)c2c(N)ncnc21 [GSK2603358] | 0% | 43% | 12% | 30% | 18% | 2% | 0% | 0% | 4% | 55% | 10% | 0% | 4% | 0% | 0% | 0% | 9% | 13% | 0% | 0% |
| COc1cc(Nc2nccc(-c3c(-c4cccc(NC(=O)c5c(F)cccc5F)c4)nn4ncccc34)n2)cc(OC)c1OC [GSK327238] | 10% | 6% | 38% | 28% | 0% | 1% | 0% | 26% | 78% | 99.2% | 95.2% | 0% | 99.9% | 98.5% | 38% | 0% | 0% | 67% | 22% | 96.9% |
